Laboratory results reported in PubChem BioAssay (EPA / NIEHS).
Active and inactive are the calls of the source. How the source made its calls: active means hit-call score of the fitted dose curve at least 0.9, where 1 is the maximum; inactive means score below 0.9.

How the values were obtained:
Conditions in all cases: mRNA level, 48 h; actives raise or lower the signal
[1] = read-out: Alpha-fetoprotein (AFP) gene, AFP (gene 174); assay: LTEA_HepaRG_AFP: Life Technologies and Expression Analysis (LTEA) Assay for Alpha-fetoprotein (AFP) gene using HepaRG (AID 2283472)
In short: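 HepaRG, single lot; 48 h post-plating -> serum-free induction medium; cpd 8-pt, 100 uM top, half-log, 0.5% DMSO, duplicate, 48 h. RNA -> qRT-PCR AFP, norm ACTB/GAPDH/POLR2A. Bidirectional fit vs DMSO.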

BCL2L11 (gene 10018) = assay: LTEA_HepaRG_BCL2L11: Life Technologies and Expression Analysis (LTEA) Assay for Bcl-2 (BCL2L11) gene using HepaRG (AID 2283473)
In short: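 HepaRG, 48 h exposure, 8-pt half-log series from 100 uM in 0.5% DMSO, duplicates; qRT-PCR (Fluidigm TaqMan) for BCL2L11, housekeeping-normalized; bidirectional curve fit relative to DMSO baseline.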

[2] = read-out: Apolipoprotein A-V (APOA5) gene, APOA5 (gene 116519); assay: LTEA_HepaRG_APOA5: Life Technologies and Expression Analysis (LTEA) Assay for Apolipoprotein A-V (APOA5) gene using HepaRG (AID 2283474)
In short: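 HepaRG, 48 h chemical exposure in serum-free induction medium, 8-pt half-log series (top 100 uM), 0.5% DMSO vehicle, duplicates. Readout: APOA5 mRNA by qRT-PCR, housekeeping-normalized; bidirectional fit vs DMSO baseline.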

[3] = read-out: Apoptosis regulator Bcl-2 (Homo sapiens) (UniProt P10415); assay: LTEA_HepaRG_BCL2: Life Technologies and Expression Analysis (LTEA) Assay for Bcl-2 gene using HepaRG (AID 2283475)
In short: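 HepaRG, plated 48 h then switched to serum-free induction medium; dosed 48 h, 8 conc. (max 100 uM, half-log steps), duplicate, 0.5% DMSO. Lysis in RLT, RNA isolated, TaqMan qRT-PCR for BCL2; ACTB/GAPDH/POLR2A normalisation; bidirectional fit vs DMSO.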

[4] = read-out: Bcl-2 (BID) gene, BID (gene 637); assay: LTEA_HepaRG_BID: Life Technologies and Expression Analysis (LTEA) Assay for Bcl-2 (BID) gene using HepaRG (AID 2283476)
In short: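 Transcript levels of BID, measured by qRT-PCR and normalized to three housekeeping genes, were fitted bidirectionally against DMSO controls. Cells were HepaRG, dosed 48 h at up to 100 uM.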

Caspase-3 (Homo sapiens) = Caspase-3 (Homo sapiens) (UniProt P42574); assay: LTEA_HepaRG_CASP3: Life Technologies and Expression Analysis (LTEA) Assay for cysteine-aspartic acid protease (CASP3) using HepaRG (AID 2283477)
Chain of Caspase-3 (Homo sapiens) (P42574 whole entry, looked up): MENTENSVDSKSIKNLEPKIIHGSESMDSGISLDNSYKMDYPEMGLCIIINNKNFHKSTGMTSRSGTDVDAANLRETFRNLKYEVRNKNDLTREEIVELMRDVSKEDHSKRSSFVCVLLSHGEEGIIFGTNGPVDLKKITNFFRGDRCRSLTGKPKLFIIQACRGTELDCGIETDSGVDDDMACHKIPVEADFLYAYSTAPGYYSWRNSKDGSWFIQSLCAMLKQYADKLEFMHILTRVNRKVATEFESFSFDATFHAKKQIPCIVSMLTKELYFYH
In short: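 HepaRG, 48 h exposure, 8 conc. (top 100 uM, half-log steps, duplicate), 0.5% DMSO vehicle; qRT-PCR of CASP3 transcript, housekeeping-normalised (ACTB/GAPDH/POLR2A); bidirectional curve fit vs DMSO baseline.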

[5] = read-out: Cytochrome P450 (CYP24A1), CYP24A1 (gene 1591); assay: LTEA_HepaRG_CYP24A1: Life Technologies and Expression Analysis (LTEA) Assay for Cytochrome P450 (CYP24A1) using HepaRG (AID 2283478)
In short: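 qRT-PCR read-out: CYP24A1 transcript levels normalized to three housekeeping genes, bidirectional curve fits against 0.5% DMSO baseline. Human HepaRG cells treated 48 h with chemicals at eight concentrations from 100 uM in half-log steps.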

[6] = read-out: Cytochrome P450 (CYP1A2), CYP1A2 (gene 1544); assay: LTEA_HepaRG_CYP1A2: Life Technologies and Expression Analysis (LTEA) Assay for Cytochrome P450 (CYP1A2) using HepaRG (AID 2283479)
In short: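 HepaRG, 48 h exposure, top 100 uM, half-log 8-pt, 0.5% DMSO vehicle, duplicates. Readout: TaqMan qRT-PCR of CYP1A2 mRNA, housekeeping-normalized (ACTB/GAPDH/POLR2A). Gain/loss fit relative to DMSO baseline.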

[7] = read-out: cysteine-aspartic acid protease (CASP8), CASP8 (gene 841); assay: LTEA_HepaRG_CASP8: Life Technologies and Expression Analysis (LTEA) Assay for cysteine-aspartic acid protease (CASP8) using HepaRG (AID 2283480)
In short: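 HepaRG, 48 h exposure, duplicate wells; 8 conc, half-log from 100 uM, 0.5% DMSO. Serum-free induction medium. CASP8 mRNA by TaqMan qRT-PCR, norm. ACTB/GAPDH/POLR2A; gain/loss fitted vs DMSO.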

[8] = read-out: Cytochrome P450 (CYP2B6), CYP2B6 (gene 1555); assay: LTEA_HepaRG_CYP2B6: Life Technologies and Expression Analysis (LTEA) Assay for Cytochrome P450 (CYP2B6) using HepaRG (AID 2283481)
In short: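 Read-out is CYP2B6 mRNA by TaqMan qRT-PCR, normalized to three housekeeping genes and fitted bidirectionally against 0.5% DMSO baseline. Human HepaRG cells received test chemicals for 48 h, top concentration 100 uM, half-log dilutions.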

[9] = read-out: Cytochrome P450 2C19 (Homo sapiens) (UniProt P33261); assay: LTEA_HepaRG_CYP2C19: Life Technologies and Expression Analysis (LTEA) Assay for CYP2C19 using HepaRG (AID 2283482)
In short: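 HepaRG, 48 h chemical exposure, 8-pt half-log series from 100 uM in 0.5% DMSO, duplicates. Readout: CYP2C19 mRNA by TaqMan qRT-PCR, housekeeping-normalized. Bidirectional fit vs DMSO baseline; phenobarbital 1mM as induction control.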

CYP2C8 (gene 1558) = assay: LTEA_HepaRG_CYP2C8: Life Technologies and Expression Analysis (LTEA) Assay for CYP2C8 using HepaRG (AID 2283483)
In short: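 CYP2C8 mRNA induction or loss, by qRT-PCR normalized to ACTB/GAPDH/POLR2A, is read in HepaRG cells after 48 h treatment. Concentrations run from 100 uM down in half-log dilutions, with 0.5% DMSO as vehicle and baseline.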

CYP2C9 (gene 1559) = assay: LTEA_HepaRG_CYP2C9: Life Technologies and Expression Analysis (LTEA) Assay for CYP2C9 using HepaRG (AID 2283484)
In short: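 Cells plated 48 h, switched to serum-free induction medium, then treated in duplicate for 48 h at eight concentrations (max 100 uM, 0.5% DMSO). RNA then analysed by qRT-PCR for CYP2C9; curves fitted in both directions relative to DMSO.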

CYP2E1 (gene 1571) = assay: LTEA_HepaRG_CYP2E1: Life Technologies and Expression Analysis (LTEA) Assay for CYP2E1 using HepaRG (AID 2283485)
In short: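 Human liver line HepaRG, plated 48 h, then serum-free induction medium + chemical x 48 h; 8-pt CRC from 100 uM, half-log, 0.5% DMSO, n=2. Readout: CYP2E1 mRNA qRT-PCR vs ACTB/GAPDH/POLR2A; bidirectional fit vs DMSO.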

CYP4A11 (gene 1579) = assay: LTEA_HepaRG_CYP4A11: Life Technologies and Expression Analysis (LTEA) Assay for CYP4A11 using HepaRG (AID 2283486)
In short: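 CYP4A11 transcript levels were quantified by TaqMan qRT-PCR after HepaRG human liver cells were treated for 48 hours with test chemicals (top 100 uM, half-log dilutions, 0.5% DMSO). Gain or loss of signal was fitted relative to DMSO.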

[10] = read-out: Cytochrome P450 3A4 (Homo sapiens) (UniProt P08684); assay: LTEA_HepaRG_CYP3A4: Life Technologies and Expression Analysis (LTEA) Assay for CYP3A4 using HepaRG (AID 2283487)
In short: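 Differentiated HepaRG cells in serum-free induction medium exposed in duplicate for 48 h to 8 half-log concentrations up to 100 uM in 0.5% DMSO. CYP3A4 mRNA measured by qRT-PCR normalized to ACTB, GAPDH and POLR2A; bidirectional fit versus DMSO.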

[11] = read-out: DNA damage-inducible transcript 3 (DDIT3), DDIT3 (gene 1649); assay: LTEA_HepaRG_DDIT3: Life Technologies and Expression Analysis (LTEA) Assay for DNA damage-inducible transcript 3 (DDIT3) using HepaRG (AID 2283488)
In short: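 HepaRG plated 48 h, switched to serum-free induction medium, dosed 48 h (100 uM top, half-log, 8 pts, 0.5% DMSO, n=2); RNA isolated; DDIT3 by qRT-PCR; bidirectional curve fit vs DMSO.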

[12] = read-out: Early growth response protein 1 (EGR1) transcription factor, EGR1 (gene 1958); assay: LTEA_HepaRG_EGR1: Life Technologies and Expression Analysis (LTEA) Assay for Early growth response protein 1 (EGR1) transcription factor using HepaRG (AID 2283490)
In short: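 Read-out is EGR1 mRNA level by qRT-PCR, normalized to three housekeeping genes and analysed for gain or loss of signal against 0.5% DMSO. Source cells: human HepaRG, treated 48 h at up to 100 uM in half-log dilutions.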

[13] = read-out: Pro-epidermal growth factor (Homo sapiens) (UniProt P01133); assay: LTEA_HepaRG_EGF: Life Technologies and Expression Analysis (LTEA) Assay for Epidermal growth factor (EGF) using HepaRG (AID 2283489)
In short: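 qRT-PCR readout of EGF transcript after 48 h chemical exposure of HepaRG cells; eight concentrations from 100 uM down in half-log steps, duplicate wells, 0.5% DMSO vehicle. Bidirectional curve fitting against DMSO baseline.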

[14] = read-out: Ezrin (EZR), EZR (gene 7430); assay: LTEA_HepaRG_EZR: Life Technologies and Expression Analysis (LTEA) Assay for Ezrin (EZR) using HepaRG (AID 2283491)
In short: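 Differentiated human HepaRG cells, 48 h after plating, were exposed in serum-free induction medium for 48 hours to eight half-log concentrations up to 100 uM in 0.5% DMSO. EZR mRNA was measured by TaqMan qRT-PCR, normalized to ACTB, GAPDH and POLR2A, and fitted bidirectionally against DMSO.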

Chain of Apoptosis regulator Bcl-2 (Homo sapiens) (P10415 whole entry, looked up): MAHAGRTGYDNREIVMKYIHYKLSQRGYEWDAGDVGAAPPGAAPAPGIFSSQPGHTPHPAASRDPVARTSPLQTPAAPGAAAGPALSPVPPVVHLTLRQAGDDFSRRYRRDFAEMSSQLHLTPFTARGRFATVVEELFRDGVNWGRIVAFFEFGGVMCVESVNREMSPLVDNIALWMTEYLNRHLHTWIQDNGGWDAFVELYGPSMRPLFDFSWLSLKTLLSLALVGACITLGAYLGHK
Chain of Cytochrome P450 2C19 (Homo sapiens) (P33261 whole entry, looked up): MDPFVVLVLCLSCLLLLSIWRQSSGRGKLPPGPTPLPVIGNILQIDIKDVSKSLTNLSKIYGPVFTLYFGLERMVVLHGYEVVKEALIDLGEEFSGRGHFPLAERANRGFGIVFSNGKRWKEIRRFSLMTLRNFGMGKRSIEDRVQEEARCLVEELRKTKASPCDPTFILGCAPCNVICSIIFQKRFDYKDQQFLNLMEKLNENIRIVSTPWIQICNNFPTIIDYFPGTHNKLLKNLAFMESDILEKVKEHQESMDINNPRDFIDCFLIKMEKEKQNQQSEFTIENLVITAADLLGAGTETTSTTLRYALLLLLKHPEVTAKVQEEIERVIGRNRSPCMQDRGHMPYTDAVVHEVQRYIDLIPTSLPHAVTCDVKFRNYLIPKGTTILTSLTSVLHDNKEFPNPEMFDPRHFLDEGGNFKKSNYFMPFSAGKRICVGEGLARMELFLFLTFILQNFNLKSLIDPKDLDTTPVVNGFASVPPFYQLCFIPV
Chain of Cytochrome P450 3A4 (Homo sapiens) (P08684 whole entry, looked up): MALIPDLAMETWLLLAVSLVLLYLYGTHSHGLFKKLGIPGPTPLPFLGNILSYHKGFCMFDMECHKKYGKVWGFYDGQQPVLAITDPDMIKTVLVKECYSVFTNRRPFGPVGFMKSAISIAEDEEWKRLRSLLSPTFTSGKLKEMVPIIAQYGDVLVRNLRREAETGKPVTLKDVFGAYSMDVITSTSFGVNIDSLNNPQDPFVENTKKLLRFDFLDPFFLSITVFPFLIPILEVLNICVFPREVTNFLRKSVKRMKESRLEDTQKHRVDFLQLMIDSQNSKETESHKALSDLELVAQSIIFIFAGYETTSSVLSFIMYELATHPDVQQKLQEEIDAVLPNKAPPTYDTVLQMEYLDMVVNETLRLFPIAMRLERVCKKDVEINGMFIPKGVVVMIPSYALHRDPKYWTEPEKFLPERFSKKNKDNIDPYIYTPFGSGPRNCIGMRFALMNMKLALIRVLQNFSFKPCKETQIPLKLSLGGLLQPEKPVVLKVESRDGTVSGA

For `O=C1CCC(C2CCCCC2)CC1`, the outcome [1] was “inactive”, the outcome (BCL2L11 (gene 10018)) was “inactive” and the outcome [2] was “inactive”. The outcome [3] was “inactive”, the outcome [4] was “inactive” and the outcome (Caspase-3 (Homo sapiens)) was “inactive”. For the same molecule, the outcome [5] was “inactive”, the AC50 [6] was 72.5 µM (active) and the outcome [7] was “inactive”. For the same molecule, the outcome [8] was “inactive”, the outcome [9] was “inactive” and the outcome (CYP2C8 (gene 1558)) was “inactive”. The outcome (CYP2C9 (gene 1559)) was “inactive”, the outcome (CYP2E1 (gene 1571)) was “inactive” and the outcome (CYP4A11 (gene 1579)) was “inactive”. The AC50 [10] was 32.5 µM (active), the outcome [11] was “inactive” and the outcome [12] was “inactive”.
`CN(C[C@@H](CC[N+]12CCC(C3CCCCC3)(CC1)CC2)c1ccc(Cl)c(Cl)c1)C(=O)c1cc(C(F)(F)F)cc(C(F)(F)F)c1` was tested, and the AC50 [1] was 23.2 µM (active), the outcome (BCL2L11 (gene 10018)) was “inactive” and the AC50 [2] was 8.93 µM (active). The outcome [3] was “inactive”, the outcome [4] was “inactive” and the outcome (Caspase-3 (Homo sapiens)) was “inactive”. The outcome [5] was “inactive”, the AC50 [6] was 11.5 µM (active) and the outcome [7] was “inactive”. The AC50 [8] was 18 µM (active), the AC50 [9] was 29.9 µM (active) and the AC50 (CYP2C8 (gene 1558)) was 25.4 µM (active). The AC50 (CYP2C9 (gene 1559)) was 12.9 µM (active), the AC50 (CYP4A11 (gene 1579)) was 21.1 µM (active) and the AC50 [10] was 30.9 µM (active). For the same molecule, the AC50 [11] was 12.1 µM (active) and the AC50 [12] was 54.4 µM (active).
`CC1(C)NC(=O)N(c2ccc([N+](=O)[O-])c(C(F)(F)F)c2)C1=O` was tested, and the AC50 [1] was 80.5 µM (active), the outcome (BCL2L11 (gene 10018)) was “inactive” and the AC50 [2] was 67.9 µM (active). For the same molecule, the AC50 [3] was 78.9 µM (active), the outcome [4] was “inactive” and the outcome (Caspase-3 (Homo sapiens)) was “inactive”. For the same molecule, the outcome [5] was “inactive”, the AC50 [6] was 85.5 µM (active) and the outcome [7] was “inactive”. The AC50 [8] was 81.4 µM (active), the AC50 [9] was 12.4 µM (active) and the AC50 (CYP2C8 (gene 1558)) was 85.5 µM (active). For the same molecule, the AC50 (CYP2C9 (gene 1559)) was 83.6 µM (active), the AC50 (CYP2E1 (gene 1571)) was 63.2 µM (active) and the AC50 (CYP4A11 (gene 1579)) was 69.3 µM (active). The AC50 [11] was 75.7 µM (active), the outcome [13] was “inactive” and the outcome [12] was “inactive”. The AC50 [14] was 93 µM (active).
